Compounds with a hit are over-represented: about 2.4% of the library has one in this group of screens.
Pf gametocyte: late stage P. falciparum gametocyte viability inhibitors, primary screen, ATP luminescence, HTS | P. falciparum stage V gametocytes, 24 h | inhibition, % at 10.9 µM | 150,000 tested, 0.065% active | AID 743093, 2013;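 active = inhibition above the mean plus 3 SD of compounds within the control limits, set per campaign, cut at about 38% in these data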;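 note: 0% = DMSO wells and 100% = medium only without gametocytes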
Arbovirus inh: antivirals against arbovirus infection, primary screen, cell-based, full library, 10K replicate subset. arbovirus infection cell-based antiviral screen. inhibition, % at 10 µM. 200,000 tested, 0.37% active. AID 1251, 2008; in the data active = inhibition above about 30%
MEKK2 mut-MEK5: MEK5 binding signal on mutant MEKK2 PB1, primary screen, biochemical, multiplex bead flow cytometry, Alexa488-MEK5; Alexa488-MEK5 binding to MEKK2 mutant; 290,000 tested, 0.35% active; percent response, % at 10 µM; AID 1530, 2009; in the data active = percent response above about 24%, passing the limit was not always enough
MEKK2wt PB1 HTS: modulators of MEK5 binding to wildtype MEKK2, primary screen, biochemical, multiplex bead flow cytometry, Alexa488-MEK5. Mitogen-activated protein kinase kinase kinase 2 (Homo sapiens), Q9Y2U5. Alexa488-MEK5 binding to MEKK2 WT; actives lie on both sides. binding response (% of control), % at 10 µM. 290,000 tested, 1.1% active. AID 1531, 2009; in the data active = binding response below about 67% or above about 130%
MEKK3 PB1 HTS: modulators of MEKK3-MEK5 PB1 binding, primary screen, biochemical, wildtype MEKK3, multiplex bead flow cytometry, Alexa488-MEK5 | 290,000 tested, 1.4% active | AID 1529, 2009 | binding response (% of control), % at 10 µM | bead-based flow cytometry, Alexa488-MEK5 binding to MEKK3; actives lie on both sides; 0 = blocked by unlabeled MEK5, 100 = vehicle;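 active = binding response more than 3 SD above or below the average of its plate-row segment, actives on both sides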;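 note: Alexa488 bead fluorescence after subtracting the streptavidin-only scavenger bead signal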
Target sequence (Q99759 whole entry, looked up): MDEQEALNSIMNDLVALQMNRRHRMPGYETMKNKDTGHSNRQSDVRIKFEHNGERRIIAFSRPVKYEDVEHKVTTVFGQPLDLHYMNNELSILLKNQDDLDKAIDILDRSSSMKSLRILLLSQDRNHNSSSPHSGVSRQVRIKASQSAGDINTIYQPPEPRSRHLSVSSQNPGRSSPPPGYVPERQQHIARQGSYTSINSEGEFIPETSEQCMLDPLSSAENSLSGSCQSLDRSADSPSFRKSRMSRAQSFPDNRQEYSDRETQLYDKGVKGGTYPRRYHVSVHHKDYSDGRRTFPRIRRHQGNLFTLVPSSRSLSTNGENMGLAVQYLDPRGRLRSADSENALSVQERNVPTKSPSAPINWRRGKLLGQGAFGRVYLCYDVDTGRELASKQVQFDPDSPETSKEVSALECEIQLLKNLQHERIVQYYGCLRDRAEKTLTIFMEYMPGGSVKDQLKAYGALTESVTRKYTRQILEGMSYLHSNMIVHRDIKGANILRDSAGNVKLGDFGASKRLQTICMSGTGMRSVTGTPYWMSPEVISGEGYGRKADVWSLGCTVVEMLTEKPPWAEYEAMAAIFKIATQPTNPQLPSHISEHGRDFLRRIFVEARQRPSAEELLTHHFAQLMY
MEKK2wt confirm: modulators of MEK5 binding to wildtype MEKK2, confirmation, biochemical, single concentration, multiplex bead flow cytometry | shares compounds with MEKK3 PB1 HTS | Alexa488-MEK5 binding to MEKK2 WT; actives lie on both sides | binding response (% of control), % at 10 µM | 5,900 tested, 2.4% active; in the data active = binding response below about 16% or above about 210%; inactive = in between
MEKK2mut-MEK5: mutant MEKK2 PB1-MEK5 binding signal retest – biochemical, single concentration, multiplex bead flow cytometry, confirmation; shares compounds with MEKK3 PB1 HTS; percent response, % at 10 µM; Alexa488-MEK5 binding to MEKK2 mutant; 5,900 tested, 2% active; in the data active = percent response mostly above about 71%, no sharp cut-off; inactive = mostly below about 38%;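 note: higher means compound restores mutant binding toward wildtype level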
MEKK3-MEK5 inh: MEKK3 wild-type PB1 binding to MEK5, inhibitors, confirmation, biochemical, bead multiplex flow cytometry, single concentration, wildtype; shares compounds with MEKK3 PB1 HTS; AID 1894, 2009; 5,900 tested, 1.8% active; Alexa488-MEK5 binding to MEKK3; stronger effect = lower value; binding response (% of control), % at 10 µM;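 active = binding response below 72% of control, or above a set upper limit, though filed actives all read lower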;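 note: 100% = DMSO only wells and 0% = binding blocked by excess unlabeled MEK5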
* = called active by the depositor; x = not tested or not shown; [ ] = another dose, or the depositor's remark.

SMILES	Pf gametocyte	Arbovirus inh	MEKK2 mut-MEK5	MEKK2wt PB1 HTS	MEKK3 PB1 HTS	MEKK2wt confirm	MEKK2mut-MEK5	MEKK3-MEK5 inh
COc1cc(O)c(C(CCN2CCCC2)c2cc(OC)c(OC)c(OC)c2)c(OC)c1 (centres undefined)	x	x	5	145*	114	118	13	103
COc1ccc(CC(=O)NC2CC(C)(C)NC(C)(C)C2)cc1OC	x	x	2	100	105	x	x	x
CC(=O)Nc1ccc(S(=O)(=O)N2CCN(C(=O)c3ncoc3-c3ccccc3)CC2)cc1	x	x	10	105	102	x	x	x
O=C(Nc1cccc(-c2cccc(F)c2)c1)C1CCN(CC2CCOC2)CC1 (centres undefined)	x	x	2	110	97	x	x	x
O=C(CCSCCC(=O)NCCN1CCOCC1)NCCN1CCOCC1	x	1	-4	89	81*[inhibitor]	97	1	99
O=C(Nc1cccc(-n2cnnn2)c1)c1cnccc1Cl	x	x	6	110	103	x	x	x
Cc1ccc(NC(=O)CNC(=O)c2ccc(C)o2)cc1	2	x	-17	46*[inhibitor]	29*[inhibitor]	104	3	104
O=C(Nc1ccc(-c2nc3ccccc3[nH]2)cc1)c1ccc2c(c1)OCO2	-10	-18	-5	83	81*[inhibitor]	84	-13	85
CCCCCCCCNC(C)C(O)c1ccc(SC(C)C)cc1 (centres undefined)	x	-44	48*	142*	114	198	51	108
CNC(=S)N1CCN(C(=O)C2CCCO2)CC1 (centres undefined)	0	7	-2	94	67*[inhibitor]	102	0	103
CCc1nnc(NC(=O)C2CC(=O)N(Cc3ccccc3)C2)s1 (centres undefined)	20	6	-3	102	103	x	x	x
c1nc(NCc2ccc3c(c2)OCO3)c2cc(-c3ccoc3)ccc2n1	1	x	x	x	x	x	x	x
Clc1cccc(N2CCN(Cc3ccc(Br)o3)CC2)c1	-4	x	7	104	105	x	x	x
CCCCNc1cc(C(=O)O)cc(S(N)(=O)=O)c1Oc1ccccc1	x	1	-1	16*[inhibitor]	87	94	-6	99
CCN(CC)CC(=O)N1c2ccccc2CCc2ccc(NC(=O)c3cc(OC)c(OC)c(OC)c3)cc21	1	x	13	123	99	x	x	x
S=C(NCc1ccccc1Cl)Nc1ccccc1Cl	12	4	-1	98	101	x	x	x
COc1ccc(NC(=O)c2ccc(Cl)c(NC(=O)c3ccncc3)c2)cc1	x	2	-6	93	96	x	x	x
CCOC(=O)c1c(C)[nH]c(C)c1C(=O)CSc1nc2ccccc2n1CCOC	-20	9	9	110	104	x	x	x
CC(=O)c1sc2nsc(SCCN3CCCC3)c2c1N	-24	x	3	109	105	x	x	x
Cc1cc(Cl)ccc1NC(=S)NCc1ccccc1Cl	-14	9	0	109	128*	103	2	101
CCOc1ccc(NC(=O)C2CCCN(c3nc(C)cc(C)n3)C2)cc1 (centres undefined)	x	x	-3	95	103	x	x	x
CC1(C)CC(N=Cc2c(O)n(Cc3ccc4c(c3)OCO4)c(=O)c3ccccc23)CC(C)(C)N1	2	-26	16	149*	99	160	24	106
CN(C)C(=O)COC(=O)c1cccc(CN2C(=O)c3ccccc3C2=O)c1	22	8	-3	84	71*[inhibitor]	100	0	103
CCNCC(=O)N1c2ccccc2CCc2ccc(NC(=O)OC(C)C)cc21	10	x	7	137*	106	127	18	106
C=CCNC(=O)c1cc2cccc(OC)c2oc1=O	13	9	0	113	128*	114	8	109
SMILES	Pf gametocyte	Arbovirus inh	MEKK2 mut-MEK5	MEKK2wt PB1 HTS	MEKK3 PB1 HTS	MEKK2wt confirm	MEKK2mut-MEK5	MEKK3-MEK5 inh
Nn1cnnc1N/N=C\c1ccc(-c2ccccc2[N+](=O)[O-])o1	23	-18	0	106	156*	97	-1	101
CCOC(=O)Cc1csc(NC(=O)c2c(O)c3ccccc3n(CC(C)C)c2=O)n1	-2	-16	-9	78	73*[inhibitor]	106	6	106
Cc1cc(C)cc(NC(=S)NCc2cccnc2)c1	8	8	0	109	142*	101	0	99
CN1CCN(CC(O)COc2ccccc2)CC1 (centres undefined)	-12	x	2	105	103	x	x	x
CC(C)c1ccc(NC(=O)CCc2ccccc2)cc1	9	x	2	107	103	x	x	x
CNC(=O)C12CC3CC(C1)CC(c1ccc(C)cc1)(C3)C2	13	x	2	100	105	x	x	x
CCOC(=O)c1c(C)n(-c2ccc(C)cc2)c2ccc(OCC(O)CNCC3CCCO3)cc12 (centres undefined)	x	-35	-7	124	53	x	x	x
CS(=O)(=O)Nc1ccc(C2=NN(S(=O)(=O)c3ccccc3)C(c3cccs3)C2)cc1 (centres undefined)	-18	1	x	x	7.0*[inhibitor]	79	-1	73
CCC(C)N(CC(=O)Nc1cccc(C)c1C)C(=O)CCl (centres undefined)	x	10	-1	107	106	x	x	x
Cc1cc(C(=O)Nc2ncc(C)s2)c2ccccc2n1	-24	-4	-13	90	97	x	x	x
O=C(CSc1nnc(-c2ccccc2)o1)c1ccc2c(c1)OCCO2	1	2	-15	85	80*[inhibitor]	109	6	103
CCCCCCCCCCCCCCCC[n+]1ccc(C(N)=O)cc1	x	-38	1	139*	106	157	31	104
CN(C)C(=O)c1ccc(-n2cccn2)nc1	-37	12	-1	90	82	x	x	x
CCOC(=O)c1c(NC(=O)CCC(=O)N2CCOCC2)sc2c1CC(C)(C)OC2	6	5	-1	85	79*[inhibitor]	100	6	101
C=CCn1c(-c2ccccc2)c[nH]c1=S	x	3	5	124	124*	104	8	104

Compound activity: PubChem BioAssay, several laboratories
